Experimental data reported in the supplement of paper PMC9135407.
“And” between values parts separate entries of the source, which are not always exact repeats. Equal values may be shown once. Where a name gives a salt, the structure may show the parent alone. Hit rate of the full screen: of about 5,800 compounds, about 620 (11%) showed activity. For the sample, actives were picked, then their nearest neighbours and some compounds at random. Unmarked numbers belong to inactive results.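 The calls were made as follows: active = score above a cut-off or among the top three wells of a plate; in these data no inactive exceeds 0.85.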

System: primary human hepatic stellate cells (donor 1)
Assay: scaled lipid accumulation score (0 = DMSO-like, 1 = nortriptyline-like); higher = stronger HSC inactivation (lipid re-accumulation), active = hit call of the paper
Settings: 48 h
[1] = library stock concentration: 1 mM
[2] = library stock concentration: 10 mM
[3] = library stock concentration: 6.9 mM
[4] = library stock concentration: 3.33 mM

SMILES: C=C(C)[C@@H]1CCC(C)=C[C@H]1C1=C(O)C(=O)C(CCCCC)=CC1=O
- scaled lipid accumulation score [1]: 0.055

SMILES: CC1=C2C(=CO[C@H](C)[C@H]2C)C(O)=C(C(=O)O)C1=O [Citrinin]
- scaled lipid accumulation score [2]: ≤ 0

SMILES: Cn1c2cccc(=O)c-2nc2ccccc21 [Pyocyanin]
- scaled lipid accumulation score [1]: ≤ 0

SMILES: CC(=O)OC1CN2CCC1CC2 (stereo not given)
- scaled lipid accumulation score [2]: 0.001

SMILES: CCCCC/C=C\C/C=C\C/C=C\C/C=C\CCCC(=O)NC1CC1 [Arachidonoyl Cyclopropylamide]
- scaled lipid accumulation score [1]: ≤ 0

SMILES: CN(C(=O)Cc1ccccc1)C(CN1CCCC1)c1ccccc1 (stereo not given) [N-MPPP Hydrochloride]
- scaled lipid accumulation score [2]: 0.172

SMILES: CN(C(=O)Cc1ccc(Cl)c(Cl)c1)[C@H](CN1CCCC1)c1ccccc1.Cl [ICI-199,441 hydrochloride]
- scaled lipid accumulation score [2]: 1.58 (active)

SMILES: CN(C(=O)Cc1ccc(Cl)c(Cl)c1)C(CN1CCCC1)c1cccc(OCC(=O)O)c1 (stereo not given) [ICI 204,448 hydrochloride]
- scaled lipid accumulation score [2]: 0.053

SMILES: CCCCCc1cc(O)c2c(c1)OC(C)(C)C1CCC(C(=O)O)=CC21 (stereo not given) [Tetrahydrocannabinol-7-oic acid]
- scaled lipid accumulation score [1]: ≤ -0.021

SMILES: COc1cc(CNC(=O)CCCCCCC(C)C)c(I)cc1O
- scaled lipid accumulation score [1]: ≤ 0

SMILES: COc1cc2c3cc1Oc1cc(ccc1O)C[C@@H]1c4c(cc(OC)c(O)c4Oc4cccc(c4)C[C@@H]3N(C)CC2)CC[N+]1(C)C [Tubocurarine chloride pentahydrate (+)]
- scaled lipid accumulation score: 0.039

SMILES: CCCOc1ccc2[nH]cc(C3=CCNCC3)c2n1
- scaled lipid accumulation score [2]: 0.748

SMILES: COc1ccc2[nH]c3c(c2c1)CCNC3 [6-Methoxy-1,2,3,4-tetrahydro-9H-pyrido[3,4b] indole]
- scaled lipid accumulation score [2]: 0.691

SMILES: COc1ccc2[nH]cc(C3=CCNCC3)c2c1.COc1ccc2[nH]cc(C3=CCNCC3)c2c1.O=C(O)CCC(=O)O
- scaled lipid accumulation score [2]: 1.68 (active)

SMILES: O=c1ccc2[nH]cc(C3=CCNCC3)c2[nH]1
- scaled lipid accumulation score [2]: 0.084 and ≤ -0.006

SMILES: N#Cc1ccc(N2CCN(C(=O)COc3ccc4[nH]cc(CCN)c4c3)CC2)cc1 [Donitriptan hydrochloride]
- scaled lipid accumulation score [2]: ≤ 0

SMILES: CN1CC[C@@H]2CN3CCc4cccc(c43)[C@@H]2C1 [SDZ SER 082 fumarate]
- scaled lipid accumulation score [2]: ≤ -0.006

SMILES: CCCCCC(=O)N[C@H]1CCOC1=O [N-hexanoyl-L-Homoserine lactone]
- scaled lipid accumulation score [1]: ≤ 0

SMILES: CO[C@H](C/C=C\C=C\CC/C=C/C[C@H](C)/C=C/C(=C\C(=O)O)CC(=O)O)/C(C)=C\C=C(/C)C(=O)O [Bongkrekic acid]
- scaled lipid accumulation score [1]: ≤ -0.014

SMILES: N#CC(C#N)=Cc1ccc(O)cc1 [Tyrphostin-8]
- scaled lipid accumulation score (library stock concentration: 29.4 mM): ≤ -0.012

SMILES: CC(Cc1ccc(OCC(=O)O)cc1)NCC(O)c1cccc(Cl)c1 (stereo not given)
- scaled lipid accumulation score [2]: 0.056

SMILES: COc1ccc(CC2c3cc(OC)c(OC)cc3CCN2C)cc1OC (racemic) [Laudanosine (R,S)]
- scaled lipid accumulation score: ≤ 0

SMILES: COc1cc2c(cc1O)C(CCc1ccc(Cl)cc1)N(C)CC2.Cl (stereo not given)
- scaled lipid accumulation score [2]: 0.872 (active)

SMILES: COc1cc2c(cc1O)[C@@H]1Cc3ccc(OC)c(O)c3CN1CC2 [Scoulerine]
- scaled lipid accumulation score: 0.07

SMILES: C/C1=C/C(=O)O[C@@H]2C[C@@H](CC[C@H](C)/C=C\CC1)O[C@@](O)([C@@H]1CSC(=O)N1)C2 [Latrunculin B]
- scaled lipid accumulation score (library stock concentration: 12.6 mM): 0.632

SMILES: CCCCC/C=C\C/C=C\C/C=C\C/C=C\CCCC(=O)N[C@@H](C)CO [S-1 Methanandamide]
- scaled lipid accumulation score [1]: ≤ 0

SMILES: CN1C2CC(=O)CC1C(O)C2 (stereo not given) [6-Hydroxytropinone]
- scaled lipid accumulation score: ≤ 0

SMILES: CN1[C@@H](C[C@@H](O)c2ccccc2)CCC[C@H]1C[C@H](O)c1ccccc1 [Lobelanidine hydrochloride]
- scaled lipid accumulation score: 0.194

SMILES: O=C(O)C1=CCCN(CCOC(c2ccc(C(F)(F)F)cc2)c2ccc(C(F)(F)F)cc2)C1 [CI 966 hydrochloride]
- scaled lipid accumulation score [2]: ≤ -0.006

SMILES: CC1=C(O)C(=O)C=C2C1=CC=C1[C@@]2(C)CC[C@@]2(C)[C@@H]3C[C@](C)(C(=O)O)CC[C@]3(C)CC[C@]12C [Celastrol] [listing 1 of 2 here]
- scaled lipid accumulation score (library stock concentration: 80 uM): 0.019
- scaled lipid accumulation score (library stock concentration: 400 uM): 0.093
- scaled lipid accumulation score [2]: 0.392

SMILES: CC1=C(O)C(=O)C=C2C1=CC=C1[C@@]2(C)CC[C@@]2(C)[C@@H]3C[C@](C)(C(=O)O)CC[C@]3(C)CC[C@]12C [Celastrol] [listing 2 of 2 here]
- scaled lipid accumulation score [1]: 1.34 (active)

SMILES: O=C1C=C2C(C(C)=C1O)=CC=C3[C@]2(CCC4([C@@H]5C[C@@](CC[C@@]5(CC[C@]34C)C)([C@@](O)=O)C)C)C (stereo not given in full) [Celastrol]
- scaled lipid accumulation score (library stock concentration: 2 mM): 1.14 (active)
- scaled lipid accumulation score [2]: 1.14 (active)

SMILES: CN1CCN(C(=O)O[C@H]2c3nccnc3C(=O)N2c2ccc(Cl)cn2)CC1
- scaled lipid accumulation score [2]: 0.134

SMILES: CN1CCN(C(=O)O[C@H]2c3nccnc3C(=O)N2c2ccc(Cl)cn2)CC1 [Eszopiclone]
- scaled lipid accumulation score [2]: ≤ 0

SMILES: C#CCN[C@H](C)Cc1ccccc1 [R-(-)-Desmethyldeprenyl hydrochloride]
- scaled lipid accumulation score [2]: ≤ 0

SMILES: CC[C@@H]1C=CC=CC[C@H](C)[C@@H](O)[C@@H](C)C(=O)[C@H](C)[C@@H](O)[C@H](C)C(=O)[C@H](C)[C@@H](O)[C@H](C)C=CC(=O)O[C@H]2[C@@H](C)[C@@H](CC1)O[C@@]1(CC[C@@H](C)[C@@H](C[C@H](C)O)O1)[C@@H]2C
- scaled lipid accumulation score [2]: ≤ 0

SMILES: CN1[C@@H]2CC[C@H]1C[C@@H](OC(=O)C(CO)c1ccccc1)C2 (stereo not given in full) [Atropine sulfate]
- scaled lipid accumulation score (library stock concentration: 5.2 mM): 0.019
- scaled lipid accumulation score [3]: 0.018
- scaled lipid accumulation score [2]: 0.196 and ≤ 0

SMILES: CN1[C@@H]2CC[C@H]1C[C@@H](OC(=O)[C@H](CO)c1ccccc1)C2 [L-Hyoscyamine]
- scaled lipid accumulation score [2]: ≤ -0.07

SMILES: CN1[C@@H]2CC[C@H]1C[C@@H](OC(=O)C(CO)c1ccccc1)C2 (stereo not given in full)
- scaled lipid accumulation score [2]: ≤ 0

SMILES: CN1[C@@H]2CC[C@H]1CC(OC(=O)N1Cc3ccccc3NC1=O)C2 (stereo not given in full) [DAU 5884 hydrochloride]
- scaled lipid accumulation score [2]: ≤ -0.001

SMILES: COc1ccc(C(=O)OC2C[C@H]3CC[C@@H](C2)N3C)cc1OC (stereo not given in full) [Convolamine hydrochloride]
- scaled lipid accumulation score: 0.027

SMILES: CN1[C@@H]2CC[C@H]1C[C@@H](OC(=O)C(CO)c1ccccc1)C2 (stereo not given in full) [Atropine]
- scaled lipid accumulation score [4]: ≤ 0
- scaled lipid accumulation score [2]: ≤ 0

SMILES: CN1[C@@H]2CC[C@H]1C[C@@H](OC(=O)[C@H](CO)c1ccccc1)C2 [Hyoscyamine (L)]
- scaled lipid accumulation score: ≤ 0

SMILES: CC(C(=O)OC1CC2CCC(C1)N2C)c1ccc(Br)cc1.O=C(O)/C=C\C(=O)O (stereo not given) [PG-9 maleate]
- scaled lipid accumulation score [2]: 0.958 (active)

SMILES: CN1[C@@H]2CC[C@H]1C[C@@H](OC(=O)C(CO)c1ccccc1)C2 (stereo not given in full) [Atropine sulfate monohydrate]
- scaled lipid accumulation score: 0.118

SMILES: CCC(Oc1ccc(Cl)cc1)C(=O)OC1CC2CCC(C1)N2C.O=C(O)/C=C\C(=O)O (stereo not given) [SM-21 maleate]
- scaled lipid accumulation score [2]: 0.886 (active)

SMILES: CN1[C@@H]2CC[C@H]1C[C@@H](OC(=O)[C@H](CO)c1ccccc1)C2 [Hyoscyamine]
- scaled lipid accumulation score [4]: ≤ 0
- scaled lipid accumulation score [3]: ≤ -0.001
- scaled lipid accumulation score [2]: ≤ 0 and 0.017
